biological target: Sialic acid-binding Ig-like lectin 9 (Homo sapiens) (UniProt Q9Y336); test: Hs-Siglec9 ALPHAscreen SOP 20170721; design: scale not given: direction of the effect not stated beside the values; conditions: 10 µM
Sequence (Q9Y336 whole entry): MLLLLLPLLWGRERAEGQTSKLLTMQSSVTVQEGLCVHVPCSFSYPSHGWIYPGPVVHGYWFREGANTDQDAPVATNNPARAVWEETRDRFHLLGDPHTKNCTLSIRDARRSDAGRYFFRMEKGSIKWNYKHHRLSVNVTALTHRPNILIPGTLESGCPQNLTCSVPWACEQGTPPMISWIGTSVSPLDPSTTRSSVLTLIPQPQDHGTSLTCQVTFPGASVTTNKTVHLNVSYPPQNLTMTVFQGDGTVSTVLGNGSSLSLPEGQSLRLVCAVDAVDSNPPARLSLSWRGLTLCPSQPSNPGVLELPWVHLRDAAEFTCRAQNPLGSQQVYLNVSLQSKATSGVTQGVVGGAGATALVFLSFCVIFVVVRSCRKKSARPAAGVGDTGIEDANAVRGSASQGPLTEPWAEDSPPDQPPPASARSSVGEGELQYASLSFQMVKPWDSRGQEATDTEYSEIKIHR

SMILES | Percent Effect [%]
COc1cc(CNCCc2nc(C)cs2)cc2c1OCCO2 | 15.7
Cc1ccc(CN(Cc2ccccn2)C2CC(C)(C)NC(C)(C)C2)s1 | 7.72
CCc1ccccc1C(=O)N1CCN(S(C)(=O)=O)[C@@H](C)C1 | 7.54
COCCN(Cc1ccc(F)cc1Cl)C(=O)c1ccc(=O)[nH]n1 | 29.6
CC(Oc1ccccc1C(F)(F)F)C(=O)NCC(N)=O (centres undefined) | -2.42
Cc1cc(-c2cnc(N3CCNC(=O)C3)nc2-c2ccc(C)o2)on1 | 11.1
Cc1csc(CNC(=O)NCCc2ccc3c(c2)OCCO3)n1 | -16.2
O=C1COC2(CCN(CC3CC3)CC2)CN1c1ccccc1 | 8.07
COc1ccc(CCN2CCC(N3CCN(C)C3=O)CC2)cc1 | 0.317
CCOC(=O)c1c(NC(=O)CN2CCN(C(C)=O)CC2)sc2c1CCC2 | 4.99
CC(C)(C(=O)NCC(N)=O)c1ccccc1F | -6.27
COc1c(CNCCNC(=O)Cc2ccc(F)cc2)c(C)nn1C | -2.01
Cc1ccc(C(=O)N2CCO[C@H]3[C@@H](OCc4ccccn4)CC[C@@H]32)o1 | 3.45
CN1N=C(C(=O)NCc2ccc3c(c2)CCCN3C)CCC1=O | -1.03
Cc1ccc(CCC(=O)N(C)CCN2CCOCC2)c(C)c1 | 4.55
c1cnnc(N2CCCC2CNCc2nc3ccccc3o2)c1 (centres undefined) | 10.3
Cc1nc(C(=O)N2CCCC2c2c(C)nn(C)c2C)ccc1C#N (centres undefined) | 4.58
Cc1noc([C@H]2C[C@@H]3CCN(CC4CC4)C[C@H]3O2)n1 | 0.715
CCOCC(=O)N1C[C@@H](NC(C)=O)[C@H](c2ccc(OC)cc2)C1 | 9.11
CCN1CC2(CCNCC2)COc2ccccc2S1(=O)=O | 3.15

SMILES | Percent Effect [%]
O=C(O)C1(Cc2cc(-c3cccc(F)c3)no2)CCOCC1 | 6.38
COc1ccc(C2(NC(=O)CCn3cncn3)CCCCC2)cc1 | 7.71
CCC(CNC(=O)Nc1cnn(CC)c1)N1CCCC1 (centres undefined) | -3.26
CC1CCCCN1CCNC(=O)c1ccn(-c2ccc(F)cc2)n1 (centres undefined) | 3.77
CN1CCCC(c2cccc(Cc3ccccc3Cl)n2)C1 (centres undefined) | 3.2
COCC1CN(C(=O)CNC(C)=O)Cc2ncnn2C1 (centres undefined) | 8.97
CCN(Cc1nc(C(C)C)no1)Cc1cccs1 | 6.48
CCc1nc(CN2CCCN(c3nc4ccccc4o3)CC2)no1 | 2.65
CC(NC(=O)Cn1cccn1)c1cccnc1 (centres undefined) | 11
COCc1ccccc1NC(=O)[C@@H]1CCCN1C(=O)c1ccco1 | 20.1
CCc1nnc2n1CCN(CC(=O)Nc1sccc1C#N)C2 | -3.22
COCC1CCN(C(=O)c2cccc(S(=O)(=O)NCC3(C)COC3)c2)C1 (centres undefined) | 24.4
CC(C)N1CCC(NCc2cccnc2N(C)Cc2ccccc2)CC1 | 0.0952
CCc1cnc(CN(C)C2CCN(CCc3cccs3)C2)o1 (centres undefined) | -0.997
CN(CCn1nc2ccccn2c1=O)CC(=O)N1CCCC1 | 5.95
Cc1ccc(-c2csc(N)c2C#N)cc1 | 11.3
O=C(NCCN1CCOCC1)c1ccc(-n2ccc3ccccc32)s1 | -1.07
Cc1cnn(CC2CN(c3ncnc4ccccc34)CCO2)c1 (centres undefined) | 9.68
O=S(=O)(Cc1ccccc1)NCc1ccco1 | 0.175
